Data on 15 molecules can be found in PubChem BioAssay.

For part of these data: Measured potencies and affinities stand elsewhere. Active and inactive are the calls of the source.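 The calls were made as follows, unless noted: active = fitted half-maximal concentration within 10 nM to 100 µM, steepness 0.5 to 2, significant signal drop, low assay interference; inactive = the rest.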

Assay [1] deals with Cell division control protein 42 homolog (Homo sapiens) (UniProt P60953). Briefly: activated mutant Cdc42 GTP-binding inhibitors, dose response, biochemical, multiplex bead flow cytometry, Bodipy-FL-GTP (AID 1333;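 active = fitted half-maximal concentration within the tested dose range, moderate curve steepness, a statistically real signal drop, and little compound fluorescence or tag-binding interference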).
Cell division control protein 42 homolog (Homo sapiens), sequence (P60953 whole entry, looked up): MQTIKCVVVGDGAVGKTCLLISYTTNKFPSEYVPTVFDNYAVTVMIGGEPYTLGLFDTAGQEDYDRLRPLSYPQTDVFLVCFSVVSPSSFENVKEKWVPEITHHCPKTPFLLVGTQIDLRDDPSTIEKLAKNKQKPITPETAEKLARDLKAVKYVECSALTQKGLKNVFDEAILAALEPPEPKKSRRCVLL
The target is the same in assay [2]. The experiment in a line: wildtype Cdc42 GTP-binding inhibitors, dose response, biochemical, multiplex bead flow cytometry, Bodipy-FL-GTP (AID 1334;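 active = fitted half-maximal concentration within the tested range, moderate curve steepness, significant signal drop, and little compound fluorescence or bead-linkage interference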). Conditions: bead-based flow cytometry, Bodipy-FL-GTP binding to GST-Cdc42; at 100 µM (top of the series) unless noted. (In flow cytometry, cells or beads pass a laser one at a time.)
For assay [3], the target named is GTPase HRas (Homo sapiens) (UniProt P01112). The experiment in a line: inhibitors of GTP binding to wildtype Ras, dose response, biochemical, multiplex bead flow cytometry (AID 1335). Conditions: bead-based flow cytometry, Bodipy-GTP binding to GST-Ras; at 100 µM (top of the series) unless noted.
GTPase HRas (Homo sapiens), sequence (P01112 whole entry, looked up): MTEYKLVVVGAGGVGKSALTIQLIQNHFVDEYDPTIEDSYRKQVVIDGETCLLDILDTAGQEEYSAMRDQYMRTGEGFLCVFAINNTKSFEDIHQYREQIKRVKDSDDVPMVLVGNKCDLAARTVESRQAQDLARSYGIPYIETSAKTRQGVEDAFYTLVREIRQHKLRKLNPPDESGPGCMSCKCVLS
Assay [4] relates to Ras-related protein Rab-7a (dog), GTP binding. Briefly: Rab7 GTP binding inhibitors, potency, dose response, biochemical, wildtype, multiplex bead flow cytometry (AID 1336; call rule not given here).
In assay [5] the target is Ras-related C3 botulinum toxin substrate 1 (Homo sapiens) (UniProt P63000). Briefly: wildtype Rac1 GTP binding inhibitors, dose response, biochemical, multiplex bead flow cytometry (AID 1340;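 active = dose curve with midpoint inside tested range, moderate steepness, plateau gap beyond fit error, low compound glow and bead-link interference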). Conditions: GST-Rac1 beads, Bodipy-FL-GTP binding; at 100 µM (top of the series) unless noted.
For assay [6], the target named is GTPase HRas (Homo sapiens) (UniProt P01112). Briefly: activated Ras mutant GTP binding inhibitors, dose response, biochemical, multiplex bead flow cytometry (AID 1341;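 active = dose-response curve with midpoint inside the tested range, moderate steepness, significant amplitude and little compound fluorescence or bead-attachment interference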;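 also: GST-tagged constitutively activated Ras mutant immobilized on beads and multiplexed with other GTPases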).

In the case of `CCOc1ccc(-n2nc3c(=S)[nH]nc(C)c3c2C)cc1`, the molecule was called inactive in assay [1], in assay [4] and in assay [6]. Further, the fluorescence, percent of control (lower = inhibition) in assay [2] was found to be 53.6%. Besides, in assay [3], the GTP binding, percent of control was determined as 66.6%. This molecule had a GTP binding signal, raw median fluorescence (lower = inhibition) (MCF (arbitrary fluorescence units)) in assay [5] of 0.

`CC(C)N(C(=O)Cn1cnc2cc([N+](=O)[O-])ccc2c1=O)C(C)C`: the molecule was classed as inactive in assay [1], in assay [4] and in assay [6]. Moreover, the fluorescence, percent of control (lower = inhibition) in assay [2] amounted to 34.2%. The molecule further had a GTP binding, percent of control in assay [3] of 76.5%. This molecule also showed a GTP binding signal, raw median fluorescence (lower = inhibition) (MCF (arbitrary fluorescence units)) in assay [5] of 156.

For `COc1ccc(C(=O)c2c(O)cc(-c3ccc(OC)cc3)oc2=O)cc1`, the call in assay [1] and in assay [4] was inactive. In addition, the fluorescence, percent of control (lower = inhibition) in assay [2] worked out at 52.9%. The GTP binding, percent of control in assay [3] worked out at 70.9%. This molecule showed a GTP binding signal, raw median fluorescence (lower = inhibition) (MCF (arbitrary fluorescence units)) in assay [5] of 249.

Take `COc1cc(-c2cc(-c3ccc(O)cc3)nc(N)c2C#N)ccc1O`: the result in assay [1], in assay [4] and in assay [6] was inactive. Besides, in assay [2], the fluorescence, percent of control (lower = inhibition) is 28%. The molecule also had a GTP binding, percent of control in assay [3] of 70.9%. In assay [5], this molecule yielded a GTP binding signal, raw median fluorescence (lower = inhibition) (MCF (arbitrary fluorescence units)) of 158.

Consider `COc1ccc(-n2c(C)cc(/C=C3/SC(=S)N(C)C3=O)c2C)cc1`, for which the molecule was called inactive in assay [1], in assay [4] and in assay [6]. The fluorescence, percent of control (lower = inhibition) in assay [2] came to 76.1%. This molecule also registered a GTP binding, percent of control in assay [3] of 85.8%. This molecule displayed a GTP binding signal, raw median fluorescence (lower = inhibition) (MCF (arbitrary fluorescence units)) in assay [5] of 0.

For the molecule `COc1ccc(C(=O)N/C(=C\c2cccc([N+](=O)[O-])c2)C(=O)Nc2cccc(C(=O)O)c2)cc1`, the outcome in assay [1], in assay [4] and in assay [6] was inactive. Besides, the fluorescence, percent of control (lower = inhibition) in assay [2] was 35.1%. This molecule gave a GTP binding, percent of control in assay [3] of 78.2%. Also, in assay [5], the GTP binding signal, raw median fluorescence (lower = inhibition) (MCF (arbitrary fluorescence units)) worked out at 162.

As for `O=C(COC(=O)C12CC3CC(CC(C3)C1)C2)Nc1nc2c(F)c(F)c(F)cc2s1`, the molecule was called inactive in assay [1], in assay [4] and in assay [6]. The fluorescence, percent of control (lower = inhibition) in assay [2] turned out to be 44.1%. Moreover, in assay [3], the GTP binding, percent of control was 68.1%. For the same molecule, the GTP binding signal, raw median fluorescence (lower = inhibition) (MCF (arbitrary fluorescence units)) in assay [5] is 0.

With `Cc1ccc([N+](=O)[O-])cc1-c1ccc(/C=C(\C#N)c2[nH]nc(N)c2C#N)o1`, the molecule was called inactive in assay [1], in assay [4] and in assay [6]. In addition, the fluorescence, percent of control (lower = inhibition) in assay [2] amounted to 32.4%. The molecule also displayed a GTP binding, percent of control in assay [3] of 72.8%. The molecule further gave a GTP binding signal, raw median fluorescence (lower = inhibition) (MCF (arbitrary fluorescence units)) in assay [5] of 221.

`COc1cc2[nH]c(=S)nc(NCCc3ccc(C)cc3)c2cc1OC`: the molecule was called inactive in assay [1], in assay [4] and in assay [6]. Also, the fluorescence, percent of control (lower = inhibition) in assay [2] came to 26.6%. The molecule also showed a GTP binding, percent of control in assay [3] of 59.9%. This molecule also had a GTP binding signal, raw median fluorescence (lower = inhibition) (MCF (arbitrary fluorescence units)) in assay [5] of 125.

Take `O=C(O)CSc1nc2ccccc2n1CCOc1ccccc1F`: the molecule was classed as inactive in assay [1], in assay [4] and in assay [6]. Further, the fluorescence, percent of control (lower = inhibition) in assay [2] was determined as 58.4%. This molecule also had a GTP binding, percent of control in assay [3] of 90.3%. This molecule showed a GTP binding signal, raw median fluorescence (lower = inhibition) (MCF (arbitrary fluorescence units)) in assay [5] of 37.2.

For the molecule `CC(=O)c1c(C)[nH]c(C(=O)N2CCc3ccccc3C2)c1C`, the outcome in assay [1] and in assay [4] was inactive. Moreover, the fluorescence, percent of control (lower = inhibition) in assay [2] stood at 107%. The same molecule returned a GTP binding, percent of control in assay [3] of 192%.

On to `COc1ccc(S(=O)(=O)n2oc(=O)cc2-c2ccccc2)cc1`, for which the outcome in assay [1], in assay [4] and in assay [6] was inactive. In assay [2], the fluorescence, percent of control (lower = inhibition) was found to be 42.2%. For the same molecule, the GTP binding, percent of control in assay [3] was 90.8%. The molecule also had a GTP binding signal, raw median fluorescence (lower = inhibition) (MCF (arbitrary fluorescence units)) in assay [5] of 248.

Consider `Cc1cccc(S(=O)(=O)c2c(N)n(/N=C/c3cccnc3)c3nc4ccccc4nc23)c1`, for which the result in assay [1], in assay [4] and in assay [6] was inactive. For the same molecule, the fluorescence, percent of control (lower = inhibition) in assay [2] came out at 81.3%. In assay [3], this molecule registered a GTP binding, percent of control of 51.7%. In addition, the GTP binding signal, raw median fluorescence (lower = inhibition) (MCF (arbitrary fluorescence units)) in assay [5] is 135.

Turning to `O=C(O)c1ccccc1NCc1c(Cl)cccc1Cl`, the result in assay [1], in assay [4] and in assay [6] was inactive. Also, the fluorescence, percent of control (lower = inhibition) in assay [2] came out at 59.4%. In assay [3], this molecule registered a GTP binding, percent of control of 87.4%. In assay [5], this molecule gave a GTP binding signal, raw median fluorescence (lower = inhibition) (MCF (arbitrary fluorescence units)) of 30.2.

For the molecule `COc1ccc(OCc2ccccc2Br)c(C(=O)O)c1`, the call in assay [1], in assay [4] and in assay [6] was inactive. Besides, the fluorescence, percent of control (lower = inhibition) in assay [2] was 53%. This molecule returned a GTP binding, percent of control in assay [3] of 217%. Besides, the GTP binding signal, raw median fluorescence (lower = inhibition) (MCF (arbitrary fluorescence units)) in assay [5] was found to be 49.3.
